Compound activity as filed in PubChem BioAssay.
VHR inh color – blocks the human dual specificity phosphatase VHR1; recombinant VHR phosphatase, colorimetric substrate read-out; inhibition, % at 20 µM; 50,000 compounds, 0.7% hits; in the data active = inhibition above about 60%
Target sequence (P51452 whole entry, looked up): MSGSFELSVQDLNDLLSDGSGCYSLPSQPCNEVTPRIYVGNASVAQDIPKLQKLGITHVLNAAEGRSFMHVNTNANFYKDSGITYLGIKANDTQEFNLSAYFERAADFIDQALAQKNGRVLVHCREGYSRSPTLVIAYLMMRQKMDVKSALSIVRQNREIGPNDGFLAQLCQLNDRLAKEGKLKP
Hits are given with their value; - = inactive. Shown is part of a subset that was picked to be rich in hits.

SMILES	VHR inh color
CCOc1cc(/C=C2\SC(N3CCCCCC3)=NC2=O)ccc1O	-
Cc1ccc2nc(Nc3nc(C)cc(C)n3)[nH]c2c1	-
Cc1cc(Cl)ccc1OCC(=O)Nc1ccc(OC(F)(F)F)cc1	-
CN(C)C(=O)C(NC(=O)c1ccccc1)=C1CCCCC1	-
COc1ccc(C)cc1NC(=O)c1cc(C(F)(F)F)cc(C(F)(F)F)c1	-
CC(C)C1=NN2C(=N)/C(=C/c3cc(Cl)ccc3OCc3ccccc3)C(=O)N=C2S1	-
Clc1ccc(CSc2nnnn2-c2ccccc2)cc1	-
CC1(C)c2ssc(=S)c2-c2ccccc2N1C(=O)CN1CCOCC1	97
COc1cccc(-c2cc(C(=O)Nc3nn[nH]n3)c3ccccc3n2)c1	-
O=C(O)C1CCCCC1C(=O)Nc1nc(-c2ccc(Cl)cc2Cl)cs1 (stereo not given)	-
Cn1/c(=N/N=C/C=C/c2ccco2)sc2ccccc21	114
CCOc1ccc(NC(=S)NC(=O)c2ccc(Br)cc2)c([N+](=O)[O-])c1	-
N#C/C(=C\c1ccc(-c2ccc(Cl)c(Cl)c2)o1)C(N)=O	70
CCOc1ccc(C(=O)Nc2cc(C)ccn2)cc1Br	-
O=C1c2ccccc2CCC1C1(O)C(=O)Nc2ccc(Br)cc21 (stereo not given)	117
CCOc1ccc(-c2c(C)sc(N)c2C(=O)OC(C)C)cc1	-
CC(=O)NC1=NC(=O)/C(=C\c2ccc(Br)o2)S1	81
COc1cc(-c2csc(/C(C#N)=C/Nc3cccc(F)c3)n2)ccc1O	-
Clc1cccc(C=NN2CCN(Cc3ccccc3Cl)CC2)c1	-
O=C(N/N=C/c1c[nH]c2ccccc12)c1cc(C23CC4CC(CC(C4)C2)C3)[nH]n1	-
CCOC(=O)/C=C(\C)Nc1cc(-c2ccc(Cl)cc2)[nH]n1	-
Cc1ccc2c(c1)c1c3n2CCN(CC(O)c2ccc(Br)cc2)C3CCC1 (stereo not given)	-
O=C1NC(=S)N(c2ccc(Br)cc2)C(=O)/C1=C/c1ccc(-c2ccc(C(=O)O)cc2)o1	78
O=S(=O)(NCCCNS(=O)(=O)c1ccc(Cl)cc1)c1ccc(Cl)cc1	-
Clc1cc(Cl)c2c(c1)C=C1CCCCC1(N1CCCCC1)O2 (stereo not given)	-
SMILES	VHR inh color
CC1CN(Cc2ccccn2)CCC1=O (stereo not given)	110.9
COc1cccc(-c2cc(C(=O)Nc3sc(C)c(C)c3C(N)=O)c3ccccc3n2)c1	-
O=C(O)C1C2C=CC(C3CC23)C1C(=O)NCc1ccccc1 (stereo not given)	-
O=C(O)/C=C/c1ccc(-c2ccc(Cl)c(Cl)c2)o1	-
COc1ccc(-c2nc3cc(N)ccc3o2)cc1OC	-
COc1ccc(C(=O)c2ccc(OC)c(N)c2)cc1N	-
O=C(O)c1ccc(N2CCC(c3ccccc3)=N2)cc1	-
CCOC(=O)c1c(NC(=S)Nc2ccc(C)cc2)sc2c1CCN(Cc1ccccc1)C2	68
CC(=O)Nc1ccc(/C=C2\C(=O)NN(c3ccccc3)C2=O)cc1	-
Oc1c(Br)cc(Br)cc1/C=N/c1ncn[nH]1	-
Cc1cc(C)nc(NS(=O)(=O)c2ccc(Nc3nc(-c4sc(N)nc4C)cs3)cc2)n1	67.4
CCc1ccc(-n2c(C)cc(/C=N/NC(=O)c3ccncc3)c2C)cc1	87
O=c1[nH]c(/C=C/c2ccccc2)c([N+](=O)[O-])c(=O)[nH]1	-
Clc1ccccc1CSc1nnnn1-c1ccccc1	-
Cc1ccc(/C=C2/C=C(c3ccc(Br)cc3)OC2=O)o1	-
COc1cc(CNc2ccc(Br)c(C)c2)cc(OC)c1	-
Cc1c(Cl)cccc1NC(=O)C1(C)CC2c3ccccc3C1c1ccccc12 (stereo not given)	79
COc1ccc(C2=C/C(=C3\OC(=O)c4ccccc43)C(=O)O2)cc1	-
O=C(O)C12C3CCCC1C32c1ccccc1 (stereo not given)	-
Cn1ccnc1SCC(=O)N1c2ccccc2-c2c(ssc2=S)C1(C)C	-
COc1ccc2c(c1)C1C=CCC1C(C(=O)O)N2 (stereo not given)	-
O=C1C(Cl)=CC(=NS(=O)(=O)c2ccccc2)C=C1Br	72
COc1cccc(N2C(=O)CC(N3CCC(C)CC3)C2=O)c1 (stereo not given)	-
Cn1/c(=N/N=C/c2cccc(Cl)c2Cl)sc2ccccc21	-
Cc1ccc(CN2CCN(/N=C\c3cccc(O)c3)CC2)cc1	-
SMILES	VHR inh color
CCOC(=O)c1c(NC(=O)C2C3CCC(C3)C2C(=O)O)sc(C)c1C (stereo not given)	-
N#C/C(=C\c1ccc(-c2cccc(C(F)(F)F)c2)o1)C(N)=O	-
CCCOc1ccc(C(=O)Nc2ccc(O)c(-c3nc4ccccc4s3)c2)cc1	-
CC1=C(C#N)c2nc(N)c(C#N)c(C)c2/C1=C/c1ccc(-c2ccc(C(=O)O)c(Cl)c2)o1	92
CCOC(=O)C1=C(C)NC(=S)NC1c1ccc(OCc2ccccc2)cc1 (stereo not given)	-
CCOC(=O)c1c(N)sc2c1CCC(c1ccccc1)C2 (stereo not given)	94
CC1(C)c2ssc(=S)c2-c2ccccc2N1C(=O)CSc1nnc(N)s1	-
COc1ccc(-c2nnc(SCC(=O)NC3CCCC3)n2-c2ccccc2)cc1	-
CC(=O)N(/C=C/c1cc[n+](CCCS(=O)(=O)[O-])c2ccccc12)c1ccccc1	-
CCOC(=O)CCc1c(C)nc2cc(-c3cccc(C)c3)[nH]n2c1=O	-
COc1ccc2c(c1)N(C(=O)CN1C(=O)c3ccccc3C1=O)C(C)(C)c1ssc(=S)c1-2	-
C#CCOc1ccc(/C=C2\C(=O)NC(=O)N(c3ccc(F)cc3)C2=O)cc1Br	-
CCOc1c(Cl)cc(/C=C2\C(=O)NC(=O)N(c3ccc(C)cc3)C2=O)cc1OC	-
CC1=C(C#N)c2nc(N)c(C#N)c(C)c2/C1=C\c1ccc(-c2cccc(Cl)c2)o1	-
Cc1cc2nc(-c3cc(NC(=O)/C=C/c4cccc([N+](=O)[O-])c4)ccc3O)oc2cc1C	-
CCOc1ccccc1-n1c(O)c(C=C2C=CC=N2)c(=O)[nH]c1=O	-
CC(NS(=O)(=O)N(C)C)c1ccc(-c2ccccc2)cc1 (stereo not given)	-
Cc1cc(Br)ccc1N1C(=O)/C(=C/c2cccs2)C(=O)NC1=S	102.4
Cc1ccc(C(=O)c2c(C)oc3c2cc(O)c2ccccc23)cc1	-
COC(=O)c1cccc(NC(=O)COc2ccc(Br)cc2)c1	-
COc1cccc(CN2CCN(Cc3ccccn3)CC2)c1	-
COc1ccc(N=Cc2cccs2)cc1	-
CC1CCN(c2ccc(C=C3C(=O)c4ccccc4C3=O)cc2[N+](=O)[O-])CC1	-
COc1cccc(N2C(=O)CC(N3CCN(C/C=C/c4ccccc4)CC3)C2=O)c1 (stereo not given)	-
COc1ccc(CC2S/C(=N\N=C\c3ccc(C(C)C)cc3)NC2=O)cc1 (stereo not given)	-
SMILES	VHR inh color
Cc1cc(/C=N/O)c(C)c(COCc2cc(C)cc(/C=N/O)c2C)c1	-
O=C1NC(=S)N(c2ccc(F)cc2)C(=O)/C1=C/c1cc(Cl)c(O)c(Cl)c1	78
COc1cc(OC)c(C2NC(=S)NC(C)=C2C(=O)Nc2ccc(Br)cc2)cc1OC (stereo not given)	-
CC(=O)NC1=NC(=O)/C(=C/c2ccc(C)cc2)S1	-
CC1=CC(=O)C=C/C1=N\S(=O)(=O)c1ccc(C)cc1	-
CCOC(=O)/C=C(\C)Nc1cc(C)nn1-c1ccccc1	110
